Sampled rows, rich in hits. Any-hit rate of the full collection: about 7.4%.
NPC1 promoter act – NPC1 promoter activation; Huh7 NPC1 promoter luciferase reporter, 24 h; Potency, µM (top dose mostly 9.22 µM), inactives show at the highest dose activation, most hits filed as activators; 2.4% of 320,000 active; AID 485313; also: % of control where 0% means no effect; nearly all actives have a fitted effect of over 60% in size
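Huh7 cells stably carrying NPC1 promoter–luciferase, plated in Opti-MEM with 10% FBS for 2 h, were exposed to compound in DMSO for 24 h at 37 °C; luciferase reagent was added for 10 min and luminescence read.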
Rab9 prom act – activators of Rab9 promoter. 2.8% of 320,000 active. AID 485297. Potency, µM (top dose mostly 9.22 µM), for inactives: at the highest dose activation, negative = inhibition, most hits filed as activators. Huh7 Rab9 promoter-luciferase reporter, luminescence, 24 h; also: % of control where 0% means no effect; nearly all actives have a fitted effect of over 60% in size
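Quantitative HTS format; Huh7 Rab9-luciferase reporter cells (1500/well) receive compound 2 h post-plating, incubate 24 h at 37 °C, then get luciferase reagent for 10 min before luminescence reading.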
SMN2 splice enh – increases expression of the SMN2 splice variant | HEK293 SMN2-luciferase splicing reporter, luminescence, 30-36 h | Potency, µM (top dose mostly 46.1 µM), without a hit: top-dose activity change, positive = activation, most hits filed as activators | 2.8% of 210,000 active | AID 1458; also: % of control where 0% means no effect; nearly all actives have a fitted effect of over 55% in size
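HEK293 cells carry an SMN2 […]–luciferase reporter in which exon 7 inclusion puts luciferase in frame. Cells were plated 10-12 h before compound addition, then incubated 30-36 h at 37C. ONE-Glo luminescence was read; sodium butyrate at 4.5 mM final served as control.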
FLuc counter – inhibits or activates purified firefly luciferase, miR-21 counter-screen | P08659 | purified FLuc, Km substrates, luminescence inhibition | Potency, µM (series often up to 57.5 µM), inactives show top-dose activity change, negative = inhibition, most hits filed as inhibitors | 6.9% of 360,000 active;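 also: plate controls were vehicle for no effect and reference inhibitor for full effect; nearly all actives have a fitted effect of over 55% in size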
Target sequence (P08659 whole entry, looked up): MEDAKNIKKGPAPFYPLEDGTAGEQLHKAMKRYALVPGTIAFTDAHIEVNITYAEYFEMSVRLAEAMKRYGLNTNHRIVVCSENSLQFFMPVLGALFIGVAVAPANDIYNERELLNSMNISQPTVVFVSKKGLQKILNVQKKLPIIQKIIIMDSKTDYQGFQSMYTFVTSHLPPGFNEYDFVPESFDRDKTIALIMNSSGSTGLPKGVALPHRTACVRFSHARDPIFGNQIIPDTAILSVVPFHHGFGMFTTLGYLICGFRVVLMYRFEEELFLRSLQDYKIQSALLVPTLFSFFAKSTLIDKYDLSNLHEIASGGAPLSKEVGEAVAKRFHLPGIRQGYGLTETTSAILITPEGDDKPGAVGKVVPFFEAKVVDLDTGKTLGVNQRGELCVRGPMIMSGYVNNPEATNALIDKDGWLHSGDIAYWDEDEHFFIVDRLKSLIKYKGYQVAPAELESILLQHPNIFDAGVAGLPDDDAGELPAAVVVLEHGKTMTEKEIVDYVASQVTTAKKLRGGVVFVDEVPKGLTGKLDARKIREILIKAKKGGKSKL
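Biochemical qHTS of compounds, final roughly 60 µM downward over six points, against 10 nM purified firefly luciferase using Km concentrations of substrates (10 uM D-luciferin, 10 uM ATP) in Tris acetate pH 7.5 buffer; luminescence output.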
ELG1 genotoxic – induces genotoxicity in HEK293T cells with luciferase-tagged ELG1; HEK293T ELG1-luciferase reporter, luminescence, 16 h; Potency, µM (highest dose often 46 µM), inactives show at the top dose activity change, positive = activation, most hits filed as activators; 1.3% of 330,000 active; also: % of control where 0% means no effect; nearly all actives have a fitted effect of over 60% in size
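Quantitative HTS format in 1536-well plates. HEK293T ELG1-luciferase reporter cells receive test compound and are incubated 16 hr at 37 °C, 5% CO2; ONE-Glo added, 30 min room temperature, then luminescence read.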
* marks the source's active call; other numbers are inactive results; ? = inconclusive; . = no result shown; [ ] = remark or other dose. Calls follow the shape of the dose curve; as a rule, active = well fitted curve in the direction sought with a large enough effect; inconclusive = small, poorly fitted or top-dose-only effect, or another doubt; inactive = no such curve, though single readings can be large; an effect the other way counts as inactive or inconclusive. Potency is read from the fitted curve at half-maximal effect.

SMILES	NPC1 promoter act	Rab9 prom act	SMN2 splice enh	FLuc counter	ELG1 genotoxic
COCC1CCCCN1C(=O)c1cccc(OC2CCN(S(C)(=O)=O)CC2)c1 (centres undefined)	-3%	-4%	.	-4%	2%
COc1ccc(-c2cc(C(=O)Nc3sc4c(c3C#N)CCCC4)c3ccccc3n2)cc1	-1%	0%	-16%	15µM*	-2%
Cc1cc(C)cc(C(=O)N2CC(=O)Nc3ccc(C)cc3C2c2ccccc2)c1 (centres undefined)	.	.	-4%	-12%	.
Cc1ccc2nc(N3C(=O)C(O)=C(C(=O)c4ccco4)C3c3cccs3)sc2c1 (centres undefined)	-3%	16%	0%	17µM*	12%
Cc1ccc(C(=O)OCC(=O)N2CC(C)CC(C)C2)cc1S(=O)(=O)N1CCOCC1 (centres undefined)	4%	0%	.	-1%	1%
N/C(=N\OC(=O)c1cccs1)c1cccc(Br)c1	-1%	1%	12%	1.1µM*	?
Cc1ccc(NC(=O)Nc2cccc(C)n2)cc1	0%	24%	16µM*	2.4µM*	?
Cc1nc(C)c(-c2csc(NCc3ccccc3)n2)s1	24%	10%	-40%	?	9%
Cc1cc(/C=C2/NC(=O)N(c3ccccc3)C2=O)c(C)n1-c1cccnc1	2.2µM*	1.6µM*	7.9µM*	3.4µM*	?
O=C(O)CC[P+](c1ccccc1)(c1ccccc1)c1ccccc1	.	.	-21%[9.22 µM]	.	.
Cc1ccc(OCc2nc(-c3ccc(C(=O)N4CCN(c5cc(Cl)ccc5C)CC4)cc3)oc2C)cc1	.	.	-3%	3%	.
COc1ccc(S(=O)(=O)CCC(=O)NC2CCCCC2)cc1	-1%	-1%	22%	0%	3%
Cn1c(O)c(C=Nc2ccc(Br)cc2)sc1=O	?	4.5µM*	2.8µM*	?	?
c1cncc(-c2nc(-c3ccc4c(c3)OCO4)cs2)c1	2.8µM*	1.6µM*	.	4.8µM*	?
COc1cccc(C(=O)Nc2nc3c(s2)CN(C)CC3)c1	?	?	11%	19µM*	18%
CC(C)c1ccc(Nc2c([N+](=O)[O-])c(=O)n(C)c3ccccc23)cc1	-1%	-4%	.	?	-7%
CC1CCCN(Cc2c(O)ccc3c(=O)c(-c4nc5ccccc5s4)c(N)oc23)C1 (centres undefined)	9%	5%	-15%	6.7µM*	5%
COC(=O)c1cccc(NC(=O)Cc2nc(-c3ccccc3)sc2-c2ccc(C)cc2)c1	-7%	6%	5%	-1%	-3%
Cc1cccc(/C(N)=N/OC(=O)c2ccc(Cl)cc2Cl)c1	0.13µM*	0.32µM*	5µM*	0.48µM*	?
c1ccc(-c2ccc3c(c2)c2c4n3CCN=C4CCC2)cc1	-3%	0%	-13%	?	2%
O=C(CN1CCCC1)Nc1nnc(-c2cccs2)s1	17%	10%	12%	-11%	9%
CC1(C)OC(=O)C(=CNC(Cc2c[nH]c3ccccc23)C(=O)O)C(=O)O1 (centres undefined)	-4%	-3%	-7%	5%	4%
CC(C)c1ccc(NC(=O)c2cnc3sc(N4CCOCC4)nn3c2=O)cc1	.	.	.	1.9µM*	.
CC(C)(C)C(=O)Nc1ccc(NC(=O)C(C)(C)C)cc1	11%	24%	.	-10%	7%
Cc1cc(C(=O)COC(=O)c2cc(Cl)c(O)c(Cl)c2)c(C)n1C	1%	9%	.	17µM*	8%
SMILES	NPC1 promoter act	Rab9 prom act	SMN2 splice enh	FLuc counter	ELG1 genotoxic
CNc1nnc(CSc2nc3ccccc3s2)s1	24%	?	?	?	?
Cc1ccc(/C=N/Nc2nnc(Cl)c3ccccc23)cc1	?	?	4.5µM*	0.6µM*	2.3µM*
COc1ccc(-c2cn(Cc3ccc4ccccc4c3)nn2)cc1	23%	12%	.	-4%	8%
Cc1cccc(C(=O)N/N=C/c2ccc[nH]2)c1	5%	0%	9%	?	13%
O=C(Nc1ccon1)c1cnc2sccn2c1=O	21%	12%	.	-20%	1%
O=C(NCc1ccc(F)cc1)c1c(O)nc2ccccn2c1=O	.	.	10%	3%	.
NC(=O)c1c(NC(=O)c2ccc(F)cc2)sc2c1CCC2	1.8µM*	1.8µM*	.	4.3µM*	?
Cc1ccnc(NC(=O)C(C)n2cc([N+](=O)[O-])cn2)c1 (centres undefined)	-4%	-1%	13%	-4%	-3%
Clc1ccc2c(c1)C1OCCC1C(c1ccco1)N2 (centres undefined)	?	4.5µM*	13µM*	?	?
N/C(=N\OC(=O)c1cccc(Br)c1)c1ccc([N+](=O)[O-])cc1	-1%	0%	.	?	2%
Nc1nccc(Nc2ccc(S(N)(=O)=O)cc2)n1	.	.	-4%[9.22 µM]	.	.
O=C(CN1CCCCCC1)Nc1ccccc1F	0%	-2%	-4%	1%	7%
COc1cccc(Sc2nc(-c3ccccc3)ncc2S(C)(=O)=O)c1	-4%	-2%	.	17µM*	1%
Cn1ncc2cc(NC(=S)NC(=O)c3ccccc3)ccc21	2µM*	2µM*	20%	12µM*	9%
O=c1cc(-c2ccccc2)[nH]n1-c1ccc([N+](=O)[O-])cc1	20%	?	-9%	15µM*	-2%
N/C(=N\OC(=O)c1ccc(Cl)cc1Cl)c1cccnc1	1.4µM*	1.6µM*	.	1.2µM*	2.6µM*
COc1ccccc1C(=O)Nc1nnc(SCC(=O)NCc2ccco2)s1	3.2µM*	2.2µM*	.	3.4µM*	2.3µM*
CC1CCN(c2nc3ccc(C(=O)NC(C)C)cc3s2)CC1	.	.	0.79µM*	1.7µM*	.
CCOc1ccc(-c2nc3cc(NC(=O)COc4cccc(C)c4)ccc3o2)cc1	.	.	-5%	-13%	.
N#CNc1nc(O)cc(=O)[nH]1	-5%	8%	.	5%	-2%
COc1ccc(OC)c(Nc2cc(-c3ccccc3)nc(N)n2)c1	-13%	-15%	4%	-18%	?
O=C(Nc1ccc(C(=O)Oc2ccccc2)c(O)c1)c1ccccc1	11%	28%	-16%	?	1%
COc1ccccc1NC(=O)c1ccccc1-c1nc(-c2ccccc2OC)no1	5%	8%	18%	11µM*	-7%
c1ccc(CN2CCN(c3cnc4ccccc4n3)CC2)cc1	?	?	.	19µM*	?
COc1cccc(C(=O)Nc2ccc(C)cc2)c1	1.4µM*	1µM*	11µM*	6µM*	1.8µM*
CC(=O)c1ccc(COC(=O)c2cc3ccccc3oc2=O)cc1	-2%	6%	.	17µM*	17%
COc1ccc(OCc2cc(C(=O)NC3Cc4ccccc4C3)no2)c(Cl)c1	-24%	-10%	.	3%	-5%
C=CCn1c(C)cc(C(=O)CSc2nc(N)cc(N)n2)c1C	1%	21%	-1%	21µM*	3%

High-throughput results from PubChem BioAssay.
